A selection: hits, their analogues and other compounds. The true share with any hit is near 8.9%.
NPSR antag – neuropeptide S receptor (human) antagonism, cAMP; Q6W5P4; CHO-NPSR cells, cAMP TR-FRET, antagonist mode; Potency, µM (doses to about 38.3 µM), for the others: top-dose activity change, negative = inhibition, actives largely listed as inhibitors; hit rate 1% among 220,000; also: potency is read from the fitted curve at half-maximal effect; nearly all actives have a fitted effect of over 50% in size
HPGD block – inhibitors of human 15-hydroxyprostaglandin dehydrogenase (HPGD); P15428; purified HPGD, NADH fluorescence kinetic, PGE2 substrate; Potency, µM, for the others: at the top dose activity change, negative = inhibition, actives largely listed as inhibitors; hit rate 4.3% among 150,000; AID 894; active = well fitted inhibition curve with a large enough effect, not every such curve was filed as active; inconclusive = small, poorly fitted or top-dose-only effect, or another doubt; inactive = no such curve, though single readings can be large or run the other way; also: potency is read from the fitted curve at half-maximal effect
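NADH formation kinetics: reaction with 30 uM PGE2 and 1 mM NAD+ (final), 20 nM enzyme, Tris-HCl pH 8 with Tween 20, after 15 min compound preincubation at room temperature. Fluorescence change, last versus first of five reads.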
IMPase cell inh – membrane-permeable compound that blocks inositol monophosphatase; 120,000 tested, under 10 active; AID 901; inhibition (IP1 accumulation), % at 46.1 µM; CHO-M1 cells, IP1 accumulation, HTRF TR-FRET ratio; active = well fitted curve in the direction sought with a large enough effect in the signal ratio, not every such curve was filed as active; inconclusive = small, poorly fitted or top-dose-only effect, or a change in a side signal; inactive = no such curve, though single readings can be large or run the other way; the % refers to the signal ratio;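 also: cells stimulated with carbachol in lithium chloride buffer; plate controls were DMSO basal wells for no effect and reference inhibitor wells for full effect; higher means more IMPase inhibition seen as more IP1 and lower FRET ratio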
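CHO-M1 cells (CHO stably expressing M1 receptor), compound up to 46 uM final, stimulated with carbachol (50 uM as added) in buffer with 50mM LiCl, pH 7.4, 30 min at 37C. Cytosolic IP1 read by TR-FRET; AC50 from Hill fits.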
12-hLO inh – 12-hLO (ALOX12) enzyme inhibition | hit rate 0.12% among 150,000 | Potency, µM (top dose mostly 57.1 µM), inactives show top-dose activity change, negative = inhibition, hits mostly inhibitors | purified 12-hLO, xylenol orange hydroperoxide absorbance | AID 1452 | P18054; also: potency is read from the fitted curve at half-maximal effect; nearly all actives have a fitted effect of over 55% in size
Target sequence (P18054 whole entry, looked up): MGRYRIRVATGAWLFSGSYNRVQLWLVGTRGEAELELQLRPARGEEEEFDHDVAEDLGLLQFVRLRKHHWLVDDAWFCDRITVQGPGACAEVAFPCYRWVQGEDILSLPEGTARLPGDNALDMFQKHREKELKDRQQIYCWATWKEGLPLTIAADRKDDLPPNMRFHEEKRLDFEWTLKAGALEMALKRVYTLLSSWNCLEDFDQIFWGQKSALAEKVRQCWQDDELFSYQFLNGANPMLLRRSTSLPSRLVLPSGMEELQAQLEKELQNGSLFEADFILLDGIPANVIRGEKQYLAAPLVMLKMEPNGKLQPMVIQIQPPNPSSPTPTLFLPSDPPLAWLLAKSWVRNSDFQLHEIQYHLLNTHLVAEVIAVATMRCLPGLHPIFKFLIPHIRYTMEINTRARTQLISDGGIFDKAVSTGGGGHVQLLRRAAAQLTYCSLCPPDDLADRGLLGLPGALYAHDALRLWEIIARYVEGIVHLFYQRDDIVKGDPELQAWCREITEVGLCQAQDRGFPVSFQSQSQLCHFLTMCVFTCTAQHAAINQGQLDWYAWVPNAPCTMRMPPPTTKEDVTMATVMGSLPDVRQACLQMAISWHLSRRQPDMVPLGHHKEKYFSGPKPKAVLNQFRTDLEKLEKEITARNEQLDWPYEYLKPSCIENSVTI
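Hydroperoxide output read as Fe(III)-xylenol orange absorbance, 573-to-405 nm ratio, after 30 min reaction with 40 uM arachidonic acid. Enzyme: 150 nM purified human 12hLO, 15 min compound preincubation; 25 mM Hepes pH 7.0, room temperature.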
ALDH1A1 inh – inhibitors of human aldehyde dehydrogenase 1A1; hit rate 7.3% among 220,000; Potency, µM (doses to about 75.3 µM), for inactives: at the highest dose activity, negative = inhibition, hits mostly inhibitors; Purified ALDH1A1, NADH fluorescence, propionaldehyde substrate; P00352; active = well fitted inhibition curve with a large enough effect, not every such curve was filed as active; inconclusive = small, poorly fitted or top-dose-only effect, or another doubt; inactive = no such curve, though single readings can be large or run the other way;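 also: potency is read from the fitted curve at half-maximal effect; plate controls were no enzyme wells and a reference inhibitor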
IMPase Li cell – IMPase inhibition in cells with lithium potentiation | CHO-M1 cells, IP1 TR-FRET (IP-One), carbachol + lithium | Potency, µM (top dose mostly 59.4 µM), without a hit: at the highest dose activity, negative = IMPase inhibition, hits mostly inhibitors | hit rate 0.35% among 210,000;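 also: IP1 builds up when IMPase is blocked and the TR-FRET signal falls; potency is read from the fitted curve at half-maximal effect; plate controls were basal vehicle for no effect and high inhibitor control for full effect; nearly all actives have a fitted effect of over 50% in size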
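Test compounds were applied to CHO-M1 cells previously cultured for 16–30 h at 2000 per well. A small lithium amount accompanied them; after 30 min at 37C, IP1 was quantified by TR-FRET.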
Numbers without * were called inactive; ? = inconclusive; . = no result shown; [ ] = dose if it differs, or a comment. Unless noted, calls follow the shape of the dose curve; as a rule, active = well fitted curve in the direction sought with a large enough effect; inconclusive = small, poorly fitted or top-dose-only effect, or another doubt; inactive = no such curve, though single readings can be large; an effect the other way counts as inactive or inconclusive. Unless noted, % is scaled to controls: 0 for no effect and ±100 for the full control effect.

SMILES	NPSR antag	HPGD block	IMPase cell inh	12-hLO inh	ALDH1A1 inh	IMPase Li cell
O=C(Cc1ccccc1)c1nnc(-c2ccccc2)o1	-7%	.	.	.	8.9µM*	6%
Cc1c(-n2cc(C(=O)c3cc(F)ccc3O)cc(C#N)c2=O)c(=O)n(-c2ccccc2)n1C	-10%	.	.	.	-4%	4%
COc1ccc(C(=O)NC(=S)NNC(=O)c2cnccn2)cc1OC	-4%[46.1 µM]	-19%	0	-1%	28µM*	10%
CN(C)c1ccc(N/C=C/C(=O)c2ccco2)cc1	?	35µM*	32	-15%	28µM*	68%[38.3 µM]
COC(=O)C1=C(C)NC(=S)NC1c1ccc(-c2ccccc2C(=O)OC)o1 (stereo unspecified)	-13%	.	.	.	16µM*	6%
COCCNC(=O)CSc1nc2ccccc2c(=O)n1CC1CCCO1 (stereo unspecified)	-20%[46.1 µM]	-3%	4	-4%	-8%	5%[38.3 µM]
CCOc1ccc(C(C)=O)cc1CSc1nnc(-c2ccoc2C)n1N	-27%[46.1 µM]	14µM*	11	-6%	22µM*	2%[38.3 µM]
CC1CCc2sc(C(=O)Nc3ccc(C(N)=O)cc3)cc2C1 (stereo unspecified)	-5%	.	.	.	?	.
Cc1ccc(NCc2ccccc2OCc2ccccc2F)cc1	-22%[46.1 µM]	-22%	0	-7%	0%	46%[38.3 µM]
COCCNC(=O)CSc1nc2ccccc2c(=O)n1CCC(=O)NCCc1ccc(OC)c(OC)c1	6%	.	.	.	14µM*	-2%
O=C(CSc1nnc(Cc2cccs2)n1-c1ccccc1)NC1CCCCC1	-28%[46.1 µM]	-18%	0	-6%	-14%	2%[38.3 µM]
CCCCCCc1cc2cc(C(=O)OCC)c(=O)oc2cc1O	4%[7.67 µM]	.	.	.	.	.
COc1ccc(CCNC(=O)c2ccc3c(=O)n(Cc4ccco4)c(=S)[nH]c3c2)cc1OC	-8%[46.1 µM]	-18%	3	-10%	2.5µM*	-27%[38.3 µM]
COc1ccc(NC(=O)c2cc3c(s2)CCC(C)C3)cc1S(=O)(=O)N1CCOCC1 (stereo unspecified)	-1%	-12%	.	-2%	16µM*	15%
CC(=O)c1ccc(OC(C)C)c(CSc2nc(O)cc(=O)[nH]2)c1	-10%[46.1 µM]	3.5µM*	8	-25%	?	-2%[38.3 µM]
COc1ccccc1/C=C/C1(C(=O)NC2CCCC2)CC(=O)N1c1ccc(C)cc1 (stereo unspecified)	-17%[46.1 µM]	-8%	5	-2%	?	16%
CCN(CC)S(=O)(=O)c1ccc(N2CCOCC2)c(NC(=O)c2cccc3ccccc23)c1	-25%	-18%	.	-4%	13µM*	4%
Cc1c(C(=O)OCCOC(C)C)[nH]c2c1C(=O)CC(c1ccco1)C2 (stereo unspecified)	22%	-10%	12	-3%	25µM*	10%
N#Cc1c(-c2ccc(Br)cc2)cc(-c2cccnc2)nc1N	6%	-11%	.	-2%	2%	22µM*
COc1ccc(-c2nnc(SCC(=O)N3CCCC(C)C3)o2)c(OC)c1 (stereo unspecified)	-24%[7.67 µM]	16µM*	4	-3%	?	-4%[38.3 µM]
CCCC(=O)N1CCN(c2ccc(NC(=O)c3ccc([N+](=O)[O-])o3)cc2Cl)CC1	4µM*	.	.	.	18µM*	-5%
CCC1(C)Cc2c(sc(NC(=S)NC(=O)c3ccccc3)c2C#N)CO1 (stereo unspecified)	1%	7.9µM*	-6	-4%	?	0%
O=C(O)CC/C(=C\c1ccccc1[N+](=O)[O-])c1nc2ccccc2s1	-29%	.	.	.	-2%	-5%
Cc1ccc(/C=C/C(=O)N2CCN(S(=O)(=O)c3cccs3)CC2)o1	-9%	.	.	.	.	.
COc1ccc(/C=C2/CCCC(C(=O)C(F)(F)F)=C2O)cc1OC	-2%[7.67 µM]	.	.	.	.	.
SMILES	NPSR antag	HPGD block	IMPase cell inh	12-hLO inh	ALDH1A1 inh	IMPase Li cell
O=C(Nc1cc(Cl)cc(Cl)c1)C1CCC(=O)N1Cc1ccccc1Cl (stereo unspecified)	-28%[46.1 µM]	-14%	4	-9%	-15%	26%[38.3 µM]
CCOCCCNCC(=O)NCC1CCCCC1	-17%	.	.	.	-10%	6%
CN1CCN(c2nc(-c3ccccc3)nc(-c3ccc(F)cc3)c2C#N)CC1	-53%	.	.	.	0%	26%
COc1cccc(C2=CC(c3ccc(N(C)C)cc3)n3ncnc3N2)c1 (stereo unspecified)	?	-20%	-1	-19%	10µM*	1%[38.3 µM]
Cn1c(-c2cccc([N+](=O)[O-])c2)[n+](C)c2ccccc21	13%	.	.	.	4%	9%
COc1ccccc1NC(=O)CN1CCN(Cc2ccccc2)CC1	0%[46.1 µM]	2%	2	-1%	10µM*	22%[38.3 µM]
C#CCn1cc(/C=N/NC(=O)COc2cccc3cccnc23)c2ccccc21	11%	-21%	.	-2%	10µM*	-1%
Cc1cc(C(=O)OCC(=O)Nc2ccccc2F)c(C)o1	-8%[46.1 µM]	-7%	-1	-1%	0%	4%[38.3 µM]
c1ccc(CCNc2c3c(nc4ncnn24)CCC3)cc1	9%[46.1 µM]	18µM*	-4	-6%	3.5µM*	-6%[38.3 µM]
COC(=O)CN1C(c2ccccc2O)Nc2ccc(Br)cc2C1c1ccccc1 (stereo unspecified)	0%	-19%	.	-1%	-4%	10%
O=C(COC(=O)CN1C(=O)c2ccccc2C1=O)Nc1ccc(S(=O)(=O)N2CCCC2)cc1	-9%[46.1 µM]	-2%	4	6%	?	14%[38.3 µM]
Cc1nn(-c2ccc(Cl)cc2)c2sc(C(=O)N3CCN(C(=O)c4ccco4)CC3)cc12	-8%[46.1 µM]	-13%	-5	1%	3%	3%[38.3 µM]
C#CCNC(=O)C1=C[C@@H](c2ccccc2)C[C@@H](OCc2ccc(CO)cc2)O1	4%	.	.	.	-2%	-10%
CC(=O)c1ccc2c3c(ccc(O)c13)CC2	2%[46.1 µM]	14µM*	-9	-23%	?	16%[38.3 µM]
O=S(=O)(NCc1ccco1)c1cnc(Cl)c(Br)c1	-19%	-14%	.	1%	22µM*	9%
CC(=O)C1=C(C)NC(SCC(=O)c2ccc(Cl)c(Cl)c2)=C(C#N)C1c1ccco1 (stereo unspecified)	10µM*	22µM*	8	?	2.8µM*	10%[38.3 µM]

Screens as filed in PubChem BioAssay.
